# Screening data: PubChem, Broad Institute
# Hits are enriched below; roughly 2.3% of the tested compounds scored in any of these assays.
# DENV2 CPE: inhibitors of DENV2 cytopathic effect | DENV2-infected cells, cytopathic effect rescue, plate reader | 350,000 tested, 1.7% active | CPE inhibition, % at 9.99 µM; in the data active means CPE inhibition above about 20%, passing the limit was not always enough; inconclusive means no clear call, values can overlap the other calls; tested in BHK-21 cells;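 further: 0% = median of neutral control wells and 100% = median of positive control wells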
# Rtt109 Vps75: C. albicans Rtt109 histone acetyltransferase inhibition; Q5AAJ8; purified Rtt109/Vps75, ThioGlo CoA-SH fluorescence, 4 h; inhibition, % at 34.9 µM; 330,000 tested, 0.16% active; AID 540336;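 active means inhibition of at least 50% in every replicate; inconclusive means best replicate reaches 50% inhibition but some replicates fall short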
# PDI turbidity: PDI (human) enzyme inhibition; P07237; PDI insulin aggregation turbidity, A650, 90 min; inhibition, % at 10 µM; 350,000 tested, 0.052% active; AID 588391;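 active means mean inhibition across replicates of 30% or more, whatever share of single replicates reach that level; inconclusive means mean inhibition below 30% while every single replicate reaches 30%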
# Target sequence (P07237 whole entry, looked up): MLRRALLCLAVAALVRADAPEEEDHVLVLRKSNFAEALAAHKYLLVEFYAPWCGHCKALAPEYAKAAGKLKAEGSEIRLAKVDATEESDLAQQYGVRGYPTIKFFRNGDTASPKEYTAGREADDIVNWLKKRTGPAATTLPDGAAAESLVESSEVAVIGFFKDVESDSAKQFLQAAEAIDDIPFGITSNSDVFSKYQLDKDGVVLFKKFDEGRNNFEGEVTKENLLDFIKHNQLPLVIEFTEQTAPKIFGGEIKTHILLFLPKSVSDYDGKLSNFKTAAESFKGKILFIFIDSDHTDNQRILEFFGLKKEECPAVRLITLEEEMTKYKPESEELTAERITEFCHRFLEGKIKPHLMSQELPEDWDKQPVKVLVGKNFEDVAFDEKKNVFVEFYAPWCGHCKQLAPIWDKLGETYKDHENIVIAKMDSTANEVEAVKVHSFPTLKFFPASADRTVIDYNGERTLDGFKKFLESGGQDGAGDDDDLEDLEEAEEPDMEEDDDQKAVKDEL
# SIRT5 block: blocks human SIRT5 desuccinylation of peptide | Q9NXA8 | Purified SirT5, succinyl-peptide AMC, trypsin-coupled fluorescence | inhibition, % at 15 µM | 330,000 tested, 1.1% active | AID 652115; in the data active means inhibition above about 15%; inconclusive means no clear call, values can overlap the other calls
# ERp5 block: ERp5 (human) disulfide isomerase inhibition | ERp5 insulin aggregation, absorbance 650 nm, 90 min | inhibition, % at 9.99 µM | AID 651711 | 350,000 tested, 0.05% active;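 active means mean replicate inhibition above about 25%, with every replicate also reaching it, limit read from the data, passing the limit was not always enough; inconclusive means only one of those two criteria met; inactive means neither criterion met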
# Numbers without * were called inactive; u = inconclusive; x = no result given.
SMILES,DENV2 CPE,Rtt109 Vps75,PDI turbidity,SIRT5 block,ERp5 block
C[C@H](CO)N1C[C@H](C)[C@@H](CN(C)S(=O)(=O)c2cn(C)cn2)Oc2ncc(/C=C/c3ccccc3)cc2C1=O,1,x,x,-12,-3
O=C(C[C@@H]1CC[C@H]2[C@@H](COC[C@@H](O)CN2CC2CCCCC2)O1)NCc1ccc(F)cc1,7,x,x,9,0
C[C@@H](CN1CCC[C@H]1CN1C(N)=NC[C@@H]1Cc1ccccc1)N1C[C@@H](Cc2ccccc2)N(CCc2ccc(Cl)c(Cl)c2)C1=N,x,59*,19,x,x
CC(C)(C(=O)N1CCC1(C)C(=O)Nc1ccccc1Br)c1ccccc1 (configuration not stated),25*,x,-5,4,1
O=C(CSc1ccccn1)N/N=C/c1cccc([N+](=O)[O-])c1,46*,-8,-2,2,3
C[C@@H]1CN([C@@H](C)CO)C(=O)c2cc(NS(=O)(=O)c3ccc(Cl)cc3)ccc2O[C@H]1CN(C)CC1CC1,29*,x,x,2,-5
O=C(c1c(O)cc(O)cc1O)C1c2c(cc(O)c3c2O[C@H](c2ccc(O)cc2)[C@@H](O)C3)OC1c1ccc(O)cc1 (some centres not stated),4,8,53*,x,-1
COc1ccccc1-c1ccc2c(c1)O[C@@H](CN(C)Cc1ccc3c(c1)OCO3)[C@@H](C)CN([C@H](C)CO)S2(=O)=O,-5,x,x,17*,0
C/C(=N\Nc1ncc(Cl)cc1Cl)c1ccc2c(c1)OCO2,2,8,-2,25*,-7
CC(C)NC(=O)N(C)C[C@H]1Oc2ccc(NS(=O)(=O)c3cn(C)cn3)cc2CC(=O)N([C@@H](C)CO)C[C@@H]1C,-5,x,x,-4,-3
C[C@@H]1CN([C@@H](C)CO)C(=O)c2cccc(NS(C)(=O)=O)c2O[C@@H]1CN(C)C(=O)Nc1ccc(C(F)(F)F)cc1,x,x,x,1,-6
CCn1cc(C(=O)O)c(=O)c2cnc(N3CCN(C(=S)Nc4ccc(F)cc4)CC3)nc21,0,x,x,-1,-1
CCS(=O)(=O)NCC[C@H]1CC[C@H](NC(=O)C2CCC2)[C@H](CO)O1,17,x,x,3,11
CCCNC(=O)C[C@@H]1C[C@H]2c3cc(NC(=O)Nc4ccccc4)ccc3O[C@H]2[C@@H](CO)O1,4,x,x,x,x
CNC(=O)c1[nH]cnc1C(=O)Nc1ccc(C)cc1,-2,4,-3,-3,-3
C[C@@H]1CN([C@H](C)CO)S(=O)(=O)c2ccc(C3=CCCCC3)cc2O[C@H]1CN(C)S(=O)(=O)c1ccc(F)cc1,4,x,x,30*,1
CCC(=O)Nc1ccc2c(c1)C(=O)N(C)C[C@H](OC)[C@@H](C)CN(C(=O)c1ccccc1F)[C@H](C)CO2,8,x,x,-15,-1
O=C(NCc1ccccn1)[C@@H]1[C@@H](CO)[C@@H]2Cn3c(cccc3=O)[C@@H]2N1CCc1ccccc1,-1,x,x,16*,0
CCCCCCCCCCn1c2c(c(=N)c3c1CCC3)CCC2,x,77*,1,x,x
COc1ccccc1C=NNC(=O)C(=O)NN=Cc1ccccc1OC,6,0,-7,x,-5
CCc1nnc(NC(=O)CSc2nnc(C3CCCCC3)n2-c2cccc(Cl)c2)s1,x,59*,1,x,x
CN(Cc1ccccc1)C(=O)c1ccc(NC(=O)Cc2ccc(NC(=O)C3CCN(C(=O)C4CCC4)CC3)cc2)cc1,53*,-7,1,1,1
CCN(C[C@H]1N[C@@](Cc2ccccc2)(C(=O)OC)[C@H]2C(=O)N(C)C(=O)[C@@H]12)C(=O)Nc1ccc(C(F)(F)F)cc1,-11,5,1,28*,-4
C/C(=N\Nc1ccc(Cl)c(C(=O)O)c1)c1ccc[nH]1,2,4,3,24*,-4
O=[N+]([O-])c1cccc(/C=C/c2ccccn2)c1,u,8,-7,24*,4
CCCNC(=O)N1[C@@H]2Cn3c(cccc3=O)[C@H]1[C@@H](C(=O)N1CCC(Cc3ccccc3)CC1)[C@@H]2CO,4,x,x,21*,-2
C[C@H]1CN([C@@H](C)CO)S(=O)(=O)c2ccc(Br)cc2O[C@H]1CN(C)Cc1cccnc1,4,x,x,-2,-8
COc1ccccc1NC(=O)N1C[C@@H]2N[C@H](C1)C2c1ccc(-c2cccc(C(=O)N(C)C)c2)cc1 (some centres not stated),2,x,x,0,-4
